Screens: PubChem BioAssay, The Scripps Research Institute Molecular Screening Center
The list is not random: actives were taken first. Their share in the collection is about 3.5%.
TEAD-YAP inh – TEAD-YAP interaction inhibition. HEK-TIYL cells, TEAD-Gal4/YAP UAS-luciferase luminescence. inhibition, % at 9.12 µM. hit rate 1.4% among 640,000; in the data active = inhibition above about 32%;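 also: 0% = median of test compound wells and 100% = reference inhibitor wells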
GPR151 ag – human GPR151 activation; activation, % at 11.2 µM; AID 1508602; PathHunter beta-arrestin GPR151 cells, luminescence; hit rate 1% among 650,000; in the data active = activation above about 4.9%;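 also: 0% = median of compound wells and 100% = cells with positive control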
MITF primary – blocks human microphthalmia-associated transcription factor | O75030 | AlphaScreen MITF homodimerization, bead proximity signal | inhibition, % at 2.6 µM | hit rate 0.91% among 650,000; in the data active = inhibition above about 50%;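 also: 0% = vehicle wells with protein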
Target sequence (O75030 whole entry, looked up): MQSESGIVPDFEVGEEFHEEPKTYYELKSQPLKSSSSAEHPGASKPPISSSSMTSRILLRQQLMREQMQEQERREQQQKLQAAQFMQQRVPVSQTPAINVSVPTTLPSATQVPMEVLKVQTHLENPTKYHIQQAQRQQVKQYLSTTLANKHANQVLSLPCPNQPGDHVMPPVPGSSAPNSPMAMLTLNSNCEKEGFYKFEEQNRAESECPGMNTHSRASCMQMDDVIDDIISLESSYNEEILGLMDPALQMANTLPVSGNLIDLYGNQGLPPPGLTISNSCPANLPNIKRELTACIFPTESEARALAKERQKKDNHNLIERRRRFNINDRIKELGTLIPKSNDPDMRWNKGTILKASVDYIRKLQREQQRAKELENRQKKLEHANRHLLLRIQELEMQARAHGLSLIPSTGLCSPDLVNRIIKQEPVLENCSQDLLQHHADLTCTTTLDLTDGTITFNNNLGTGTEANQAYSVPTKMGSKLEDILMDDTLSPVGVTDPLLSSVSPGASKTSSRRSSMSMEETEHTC
FBW7 activator – human FBW7 E3 ligase activation, primary screen; AlphaScreen FBW7–phospho-cyclin E peptide binding, activator screen; Q969H0; AID 1259310; normalized activity (activation), % at 26.1 µM; hit rate 0.13% among 650,000; in the data active = normalized activity above about 1.9%;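 also: purified mutant Fbw7 with reduced substrate affinity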
Starred values were filed as active, the others as inactive.

SMILES	TEAD-YAP inh	GPR151 ag	MITF primary	FBW7 activator
CCOc1ccc(-c2cn(-c3ccccc3)c3[n+]2CCS3)cc1	65.1*	3.2	7.5	0.1
COc1ccc(-c2cc(C(F)(F)F)n3nc(C(=O)Nc4cc(OC)cc([N+](=O)[O-])c4)c(Br)c3n2)cc1	-11.2	2.1	-3.7	-0.1
O=C(O)c1ccc(-c2cnn(-c3ccccc3)c2)nc1	-8.6	-9.7	2.6	0.1
O=C(Cc1ccc2ccccc2c1)NC1CC1	3.2	-1.9	-14.6	-0.1
CC(C)(C)CN1CCN(Cc2ccc3cc(F)ccc3n2)CC1CCO (configuration not stated)	3.0	-0.4	2.0	-0.1
Cc1nnc(SCc2cnc(-c3ccc(C(C)C)cc3)s2)n1C	58.0*	1.3	9.1	0.0
CCOc1ccccc1Nc1nnc(SCc2nc3ccccc3c(=O)[nH]2)s1	-9.4	-0.9	4.4	-0.1
Cc1cnc(Nc2ccc3ncccc3c2)nc1Nc1ccc2c(c1)OCO2	44.3*	0.5	13.6	1.1
CCOC(=O)c1[nH]c(C)c(C(=O)/C=C/c2ccc(N(C)C)c([N+](=O)[O-])c2)c1C	49.7*	1.0	12.9	0.1
CC(=O)c1ccc(N2CCN(CC(=O)Nc3sc(C)c(C)c3C#N)CC2)cc1	6.8	0.6	1.7	-0.2
c1ccc(-n2cnc3c(NC4CC4)nc(Nc4cnccn4)nc32)cc1	51.1*	1.9	2.0	0.1
O=C(c1cc2ccccc2o1)c1coc2ccc(O)cc12	64.6*	-8.3	-7.5	0.0
CCOc1ccc2nc(NCCNC(=O)c3ccccc3OC)c(C#N)cc2c1	-6.9	0.0	-2.7	0.3
COc1cc(C(=O)/C=C/Nc2cccc(O)c2)cc(OC)c1OC	37.7*	0.0	13.3	0.0
Cc1cc(OCC(=O)O/N=C(\N)c2ccccn2)ccc1Br	-54.8	3.5	8.1	0.6
Cn1c(N2CCCC(C(=O)NCc3ccccc3F)C2)nc2ccccc21 (configuration not stated)	-9.7	-0.2	-17.9	-0.1
CCCNc1nccn2c(-c3cccc(NC(C)=O)c3)cnc12	69.3*	-1.3	-13.9	-0.9
Cn1c(SCC(=O)O)nnc1-c1ccccc1O	44.2*	1.1	5.0	-0.2
COc1cc(-c2nnc(NC(=O)Cc3ccc(C)cc3C)o2)cc(OC)c1OC	-7.2	-0.8	2.5	0.1
COc1ccc(-n2cc(-c3ccccc3)[n+]3c2SCC3)cc1	58.9*	-0.1	-0.5	0.2
COC(=O)Cn1nc(C(F)(F)F)c2c1CCC2	-1.2	-1.4	-5.4	0.0
Cc1ccc(CNCc2ccc(N3CCOCC3)cc2)cc1	6.3	3.9	54.7*	-0.1
CC(CCCC(C)(C)O)NC(=O)c1cc(COc2ccc3ncccc3c2)on1 (configuration not stated)	33.3*	4.5	10.9	-0.1
OCc1cccc(N=Cc2c[nH]c3ccccc23)c1	1.4	0.4	-2.7	0.0
O=C(c1cccc(Cl)c1)N(Cc1ccncc1)c1nc2c(F)cc(F)cc2s1	-13.4	-0.2	-12.1	-0.1
SMILES	TEAD-YAP inh	GPR151 ag	MITF primary	FBW7 activator
O=C(Nc1ccccc1Cl)c1ccccc1[N+](=O)[O-]	1.5	0.2	-8.3	0.1
COc1cccc(C2=CC(c3cccc(F)c3)n3nnnc3N2)c1 (configuration not stated)	49.5*	-1.3	-3.0	-0.1
COc1ccc(-c2nsc3c(N4CCOCC4)ncnc23)cc1	82.3*	0.1	-22.0	-0.1
c1ccc(-n2cnc3c(NC4CC4)nc(Nc4ccncc4)nc32)cc1	37.6*	2.1	10.1	0.2
N#CSC(=O)/C=C/c1ccccc1	-49.8	-4.1	-4.3	-0.1
Cn1nnnc1Sc1ccc([N+](=O)[O-])cc1C(=O)Nc1ccc(C(F)(F)F)cc1	49.6*	0.9	-8.6	-0.1
COc1cc(C2NC(=O)NC(C)=C2C(=O)OCCOc2ccccc2)ccc1O (configuration not stated)	-3.1	-0.5	-1.1	0.0
Cc1nc(N)sc1-c1csc(Nc2cccc(C(F)(F)F)c2)n1	-7.9	0.5	51.7*	-0.2
NNC(=O)/C(=C/c1cccs1)NC(=O)c1ccccc1Cl	42.4*	-1.6	11.3	1.3
COc1ccc2cc(S(=O)(=O)c3ccc(F)c(Cl)c3)c(=O)oc2c1	5.9	0.4	12.6	0.0
O=S(=O)(c1c(F)cccc1F)N1CCNCC1	1.7	-1.0	8.1	0.1
O=C(O)c1ccc(C2Nc3ccc([N+](=O)[O-])cc3C3C=CCC32)cc1 (configuration not stated)	-11.1	0.0	76.2*	-1.9
O=[N+]([O-])c1cc(/C=N\Nc2nccs2)ccc1O	0.1	0.4	95.5*	-0.4
COc1ccc(Cc2nnc(N/N=C/c3cccs3)[nH]c2=O)cc1OC	3.8	-0.6	-8.7	-0.5
O=C(c1ccc(Br)cc1)c1cc([N+](=O)[O-])ccc1N1CCOCC1	54.4*	-0.3	9.2	0.1
O=C1OC(c2ccc(Cl)cc2)=C/C1=C\c1ccco1	-9.4	0.1	52.9*	-0.5
COc1cccc(NC(=O)c2ccc(NCc3ccccc3Cl)c([N+](=O)[O-])c2)c1	51.6*	-0.3	12.8	-0.1
CC1=C(C(=O)O)N2C(=O)[C@@H](NC(=O)[C@H](N)C3=CCC=CC3)C2SC1 (some centres not stated)	14.0	-0.7	11.4	0.0
CCOc1ccc(-c2cc(C(=O)Nc3cc(=O)n(C)c(=O)n3C)c3ccccc3n2)cc1	76.4*	-1.8	-26.1	0.0
c1cnc(Nc2nc(NC3CC3)c3ncn(-c4ccsc4)c3n2)nc1	50.1*	1.7	9.1	0.1
CC(=O)Nc1cccc(NC(=O)CSc2ccc(-c3nc4cc(C)c(C)cc4[nH]3)cn2)c1	-45.1	-1.0	-13.1	-0.2
O=C(Nc1nc(-c2ccc(-c3ccccc3)cc2)cs1)c1ccccc1Oc1ccccc1	-4.2	-0.1	-1.5	-0.1
CC(=O)c1ccc2c(c1)C1C=CCC1C(c1ccc(C(=O)O)cc1)N2 (configuration not stated)	-3.0	1.4	67.2*	-0.9
O=C(N/N=C\c1c(O)ccc2ccccc12)c1cncc(Br)c1	9.1	-0.6	-1.2	-0.6
CCc1ccc(OCC2c3cc(OC)c(OC)cc3CCN2C(=O)c2ccc(F)cc2)cc1 (configuration not stated)	-10.0	-1.6	-5.9	-0.1
SMILES	TEAD-YAP inh	GPR151 ag	MITF primary	FBW7 activator
O=C(N/N=C/c1c(O)ccc2ccccc12)c1cccnc1	81.1*	-0.2	70.3*	-0.3
COc1cccc(C=O)c1OCc1ccc(Br)cc1	-8.2	-2.1	-9.0	0.1
CC1=C(C(=O)OCCc2ccccc2)C(c2ccc(C(F)(F)F)cc2)NC(=O)N1C (configuration not stated)	5.6	-1.6	-0.5	0.0
CCN1/C(=C/C(=C/c2sc3ccc(Cl)cc3[n+]2CC)C2CC2)Sc2ccc(Cl)cc21	30.3	-1.7	36.6	-0.2
CCOC(=O)CN1CCN(c2ccc(-c3cccc(C=O)c3)cn2)CC1	10.8	-0.8	14.6	0.5
CC(C)NC(=O)CSc1nnc(-c2cccnc2)n1Cc1ccco1	0.2	1.0	-12.3	-0.1
CN(Cc1ccccc1)C1(O)C(=O)Nc2ccc(Cl)cc21 (configuration not stated)	2.2	2.1	7.5	0.0
Cc1ccc(C(=O)/C(=C\c2cccs2)c2nc3ccccc3o2)cc1	72.7*	0.8	-4.1	-0.5
